LGR2 inh = inhibitors of bursicon-induced Drosophila LGR2 receptor cAMP signaling; HEK293 LGR2, CRE-luciferase, bursicon-stimulated, 4 h; inhibition, % at 9.99 µM; 380,000 compounds, 0.35% hits; AID 720647;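 active means drop in luminescence signal, shown as inhibition above about 50% in the replicate tests, limit read from the data, passing the limit was not always enough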;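 further: agonist challenge used bursicon conditioned medium at about half maximal strength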
HSP90 inh = HSP90 refolding inhibition in rabbit reticulocyte lysate; luciferase refolding luminescence, 3 h; inhibition, % at 5.6 µM; 290,000 compounds, 0.91% hits;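 active means inhibition above the screen-wide mean plus 3 SD, computed separately per campaign, cut at about 16% in these data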;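 further: 0% = DMSO wells and 100% = 60 µM geldanamycin wells; inhibitors lower the luminescence because luciferase stays unfolded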
KKLEB tox = CF airway cell cytotoxicity counter-screen. AID 602141. 360,000 compounds, 0.36% hits. KKLEB CF airway cells viability, ATPlite luminescence, overnight; active compounds read low; cells stimulated with P. aeruginosa culture filtrate. activity change (cytotoxicity), % at 5 µM;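 active means corrected activity change at or below -50% at 5 µM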
CF NFkB block = cystic fibrosis NF-kB activation inhibition; 360,000 compounds, 0.86% hits; inhibition, % at 5 µM; KKLEB NF-kB-GFP reporter, PAF-induced, GFP fluorescence overnight;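 active means at least 50% inhibition at 5 µM, scaled per plate between neutral and stimulator controls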;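 further: PAF is a Pseudomonas aeruginosa culture filtrate used as stimulus; plate controls were PAF-stimulated DMSO wells for no effect and unstimulated DMSO wells for full effect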
Mdm2-MdmX inh = human Mdm2/MdmX binding inhibition; O15151+Q00987; SaOS-2 split-luciferase Mdm2/MdmX complementation, luminescence; inhibition, % at 8 µM; 330,000 compounds, 3% hits;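 active means inhibition of at least 50% at 8 µM in the primary screen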
Target sequence (O15151 whole entry, looked up): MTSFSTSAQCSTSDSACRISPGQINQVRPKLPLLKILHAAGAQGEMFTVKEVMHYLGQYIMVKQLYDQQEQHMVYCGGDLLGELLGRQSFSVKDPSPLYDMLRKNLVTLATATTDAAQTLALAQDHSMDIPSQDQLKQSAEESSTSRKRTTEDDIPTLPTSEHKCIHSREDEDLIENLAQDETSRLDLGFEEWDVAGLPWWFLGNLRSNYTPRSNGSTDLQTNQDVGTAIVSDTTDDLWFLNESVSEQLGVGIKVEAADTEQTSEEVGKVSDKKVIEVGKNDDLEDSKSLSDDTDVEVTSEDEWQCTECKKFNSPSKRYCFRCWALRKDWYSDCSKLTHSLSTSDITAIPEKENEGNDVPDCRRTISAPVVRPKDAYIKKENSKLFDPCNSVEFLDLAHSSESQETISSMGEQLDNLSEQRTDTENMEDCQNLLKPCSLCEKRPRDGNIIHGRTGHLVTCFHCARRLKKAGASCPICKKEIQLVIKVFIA
Target sequence (Q00987 whole entry, looked up): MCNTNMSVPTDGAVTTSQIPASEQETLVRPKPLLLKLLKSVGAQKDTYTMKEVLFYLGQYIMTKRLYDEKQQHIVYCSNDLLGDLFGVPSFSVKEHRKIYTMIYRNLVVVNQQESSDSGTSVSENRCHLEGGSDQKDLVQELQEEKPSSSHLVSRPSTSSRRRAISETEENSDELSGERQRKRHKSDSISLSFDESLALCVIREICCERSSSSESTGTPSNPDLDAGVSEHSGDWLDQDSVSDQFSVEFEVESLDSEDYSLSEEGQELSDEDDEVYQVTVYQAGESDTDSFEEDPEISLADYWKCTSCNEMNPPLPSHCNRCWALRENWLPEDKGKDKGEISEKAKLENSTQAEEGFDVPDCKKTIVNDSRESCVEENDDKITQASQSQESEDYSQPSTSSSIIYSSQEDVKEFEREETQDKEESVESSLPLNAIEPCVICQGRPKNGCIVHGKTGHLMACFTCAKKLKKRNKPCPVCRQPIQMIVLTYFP
Peg3 promoter = Peg3 promoter activity inhibition; HeLa PEG-Prom luciferase reporter, luminescence, overnight; inhibition, % at 20 µM; 360,000 compounds, 1.7% hits; AID 588405;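 active means inhibition of at least 50% at 20 µM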
HSP90 confirm = HSP90 inhibition, confirmation assay; shares compounds with HSP90 inh; rabbit reticulocyte lysate, luciferase refolding luminescence, 3 h; inhibition, % at 5.9 µM; 2,300 compounds, 64% hits; in the data active means inhibition above about 18%;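 further: 0% = vehicle wells and 100% = reference inhibitor wells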
luciferase ctr = blocks native firefly luciferase in HSP90 counter-screen; shares compounds with HSP90 inh; AID 1847; inhibition, % at 5.9 µM; purified native firefly luciferase, luminescence; 2,300 compounds, 48% hits;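 active means inhibition above the mean inhibition of all tested sample wells plus 3 SD, cut at about 10% in these data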;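 further: 0% = DMSO with luciferase and 100% = wells lacking luciferase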
* hit, by the source's call. Sampled rows, rich in hits. Any-hit rate of the full collection: about 3.6%.

`Cc1ccccc1Nc1nc(-c2sc(NC(=O)c3cccc(Cl)c3)nc2C)cs1` gave HSP90 inh 77.6*, Mdm2-MdmX inh -42.3, HSP90 confirm 52.1* and luciferase ctr -5.6.
Screening N#CC1(C#N)COC23CCCCC2C1(C#N)C(=N)O3 (configuration not stated) returned HSP90 inh 17.7*, KKLEB tox -3.3, CF NFkB block -0.3, Mdm2-MdmX inh 4.7, Peg3 promoter 9.7, HSP90 confirm -6.1 and luciferase ctr -12.9.
COc1ccc(OC)c(N/C(=N/c2nc(C)cc(C)n2)NC(C)=O)c1 was read as LGR2 inh 30.8, HSP90 inh -1.9, KKLEB tox -14.4, CF NFkB block 0.2, Mdm2-MdmX inh -3.5 and Peg3 promoter 15.2.
Screening Cc1ccc(-n2nnc(-c3nccn3C)n2)cc1 returned LGR2 inh inconclusive, HSP90 inh 33.0*, KKLEB tox -5.9, CF NFkB block -39.6, Mdm2-MdmX inh -86.2, Peg3 promoter -44.4, HSP90 confirm 49.5* and luciferase ctr 37.4*.
Screening CCOc1ccc(C(=O)Nc2cccc(C(=O)O)c2)cc1Cl returned LGR2 inh 75.6*, HSP90 inh 87.8*, KKLEB tox 8.9, CF NFkB block -0.8, Mdm2-MdmX inh -86.3, Peg3 promoter 20.5, HSP90 confirm 88.0* and luciferase ctr 72.5*.
C[C@H]1CN([C@@H](C)CO)C(=O)c2cccc(NC(=O)Nc3ccc4c(c3)OCO4)c2O[C@@H]1CN(C)C(=O)NC1CCCCC1 was read as LGR2 inh -31.8.
Cc1cc(C(=O)COC(=O)c2ccncc2)c(C)n1Cc1ccco1 was read as LGR2 inh -27.0, HSP90 inh 26.0*, KKLEB tox 10.3, CF NFkB block 22.6, Mdm2-MdmX inh 43.5, Peg3 promoter -109.0, HSP90 confirm 40.7* and luciferase ctr 75.3*.
N#CC(Cc1cccc(CC(C#N)(c2ccccc2)c2ccccc2)c1)(c1ccccc1)c1ccccc1 was read as LGR2 inh -3.8, HSP90 inh 39.6*, KKLEB tox -12.6, CF NFkB block -8.6, Mdm2-MdmX inh 18.9, Peg3 promoter 2.1, HSP90 confirm 10.9 and luciferase ctr -6.8.
c1ccc(C2CSc3ccccc3N2)cc1 (configuration not stated) was read as LGR2 inh -124.3, HSP90 inh 38.3*, KKLEB tox -1.5, CF NFkB block -19.3, Mdm2-MdmX inh -17.1, Peg3 promoter -54.0, HSP90 confirm -1.0 and luciferase ctr -16.9.
C[C@@H]1CCCCO[C@@H](CN(C)Cc2ccc(Cl)c(Cl)c2)[C@@H](C)CN([C@H](C)CO)C(=O)c2cc(NS(=O)(=O)c3cn(C)cn3)ccc2O1 was read as LGR2 inh 5.9.
`S=C(c1ccc(N2CCCC2)c(Br)c1)N1CCCCC1` gave LGR2 inh -12.2, HSP90 inh 22.3*, KKLEB tox -10.8, CF NFkB block 4.1, Mdm2-MdmX inh -11.3, Peg3 promoter -34.4, HSP90 confirm 0.5 and luciferase ctr -17.8.
For Cc1ccc(NC(=O)CC(=O)Nc2ccc(C)c(C)c2)cc1C the results were LGR2 inh -28.8, HSP90 inh -3.1, KKLEB tox -0.7, CF NFkB block -10.7, Mdm2-MdmX inh 13.5 and Peg3 promoter 17.4.
`COc1ccc(CNCCC(c2ccc(OC)cc2)c2ccccc2OC)cc1` (configuration not stated) gave LGR2 inh 1.7, HSP90 inh 1.6, KKLEB tox 1.9, CF NFkB block 0.7, Mdm2-MdmX inh 19.5 and Peg3 promoter 18.6.
For O=Cc1ccc(-c2ccc(C(=O)O)cc2)o1 the results were LGR2 inh 4.0, HSP90 inh 17.1*, KKLEB tox -0.7, CF NFkB block 5.4, Mdm2-MdmX inh 28.3, Peg3 promoter -31.7, HSP90 confirm 9.6 and luciferase ctr 1.2.
Screening O=C(Nc1ccc(Cl)c(Cl)c1)N[C@@H]1CC[C@H](CCNC(=O)c2ccc(F)cc2)O[C@H]1CO returned LGR2 inh -6.3.
For C[C@@H]1CCCCO[C@@H](CN(C)C(=O)c2ccncc2)[C@@H](C)CN([C@@H](C)CO)C(=O)c2cc(NS(=O)(=O)c3ccccc3)ccc2O1 the results were LGR2 inh -5.9.
`CNC[C@H]1Oc2ncc(-c3ccccc3C)cc2C(=O)N([C@H](C)CO)C[C@H]1C` gave LGR2 inh -16.8.
`Cc1cccc(NC(=O)CSc2nc3ccccc3nc2N2CC(C)OC(C)C2)c1` (configuration not stated) gave LGR2 inh 4.8, HSP90 inh -1.9, KKLEB tox -8.7, CF NFkB block 13.4, Mdm2-MdmX inh 24.1 and Peg3 promoter 22.8.
Screening c1cncc(CNc2ncnc3ccc(-c4ccc5c(c4)OCCO5)cc23)c1 returned LGR2 inh -37.5, KKLEB tox -4.9, CF NFkB block 11.3, Mdm2-MdmX inh -9.2 and Peg3 promoter 19.3.
`CCCNC(=O)N1C[C@@H](C)[C@H](OC)CN(C)C(=O)c2ccc(NC(=O)C3CCC3)cc2OC[C@@H]1C` gave LGR2 inh 10.1.
For CSc1ncc(Cl)c(C(=O)Nc2ccc(C)c(C)c2)n1 the results were LGR2 inh 3.8, HSP90 inh -4.0, KKLEB tox -7.5, CF NFkB block -16.3, Mdm2-MdmX inh 16.4 and Peg3 promoter 0.0.
CCOC(=O)c1[nH]cnc1C(=O)Nc1ccc([N+](=O)[O-])cc1 was read as LGR2 inh 10.7, HSP90 inh 2.1, KKLEB tox 4.3, CF NFkB block -5.7, Mdm2-MdmX inh 10.2 and Peg3 promoter -1.1.
Cc1ccc(C(=O)Nc2ccc3nccnc3c2)cc1 was read as LGR2 inh 31.7, HSP90 inh 26.4*, KKLEB tox -6.7, CF NFkB block 7.4, Mdm2-MdmX inh -69.7, Peg3 promoter -49.0, HSP90 confirm 33.2* and luciferase ctr 7.4.
O=C(c1cc(F)c(F)cc1Cl)N1CCN(CCc2ccccc2)CC1 was read as LGR2 inh 5.0, HSP90 inh 38.1*, KKLEB tox 1.7, CF NFkB block 1.3, Mdm2-MdmX inh -21.1, Peg3 promoter 8.6, HSP90 confirm -1.1 and luciferase ctr -6.0.
`Cc1nn(-c2ccccc2)c(N2CCCC2)c1/C=N/NC(=O)c1ccccc1O` gave LGR2 inh 11.7, HSP90 inh 2.7, KKLEB tox -8.3, CF NFkB block 16.0, Mdm2-MdmX inh 21.3 and Peg3 promoter 19.4.
`Cc1cccc(C(=O)N2CCN(c3ccc(C(F)(F)F)cn3)CC2)c1C` gave HSP90 inh 38.4*, KKLEB tox 1.3, CF NFkB block 14.7, Mdm2-MdmX inh -2.5, Peg3 promoter 7.3, HSP90 confirm 2.0 and luciferase ctr -4.8.
For COc1cccc(-c2nn(C)c3sc(C(=O)NCc4ccc(C)cc4)cc23)c1 the results were HSP90 inh 2.3, KKLEB tox 6.4, CF NFkB block -34.4, Mdm2-MdmX inh 34.0 and Peg3 promoter 12.3.

Source: PubChem BioAssay
